For one compound, inhibition results are on record in PubChem BioAssay AID504401 (The Scripps Research Institute Molecular Screening Center, 2011).

A number with no mark means an inactive call. The rule behind the calls is not given here.

This experiment has as its system Potassium Channel KATP. The experiment in a line: CYP450 and receptor off-target profile – biochemical, Ricerca HitProfilingScreen, selectivity assay for GPR7 antagonist project, late-stage follow-up (AID 504401). The settings on record: Ricerca radioligand binding and CYP450 panel, at 10 µM, hits give high values.

Take `COc1ccc(Oc2c(Cl)cnn(-c3cc(C)cc(C)c3)c2=O)cc1`: the inhibition is 11%.
